# Screens as filed in PubChem BioAssay.
# An excerpt weighted towards active compounds, which were near 0.4% of everything screened.
# GLA inh pH 4.5 = blocks human alpha-galactosidase A at pH 4.5. activity change, negative = inhibition, % at 105 µM. purified enzyme, 4-MU-alpha-Gal fluorescence, pH 4.5. 230,000 tested, under 10 active;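 further: 0% = full activity with enzyme and -100% = basal without enzyme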
# Target sequence (P06280 whole entry, looked up): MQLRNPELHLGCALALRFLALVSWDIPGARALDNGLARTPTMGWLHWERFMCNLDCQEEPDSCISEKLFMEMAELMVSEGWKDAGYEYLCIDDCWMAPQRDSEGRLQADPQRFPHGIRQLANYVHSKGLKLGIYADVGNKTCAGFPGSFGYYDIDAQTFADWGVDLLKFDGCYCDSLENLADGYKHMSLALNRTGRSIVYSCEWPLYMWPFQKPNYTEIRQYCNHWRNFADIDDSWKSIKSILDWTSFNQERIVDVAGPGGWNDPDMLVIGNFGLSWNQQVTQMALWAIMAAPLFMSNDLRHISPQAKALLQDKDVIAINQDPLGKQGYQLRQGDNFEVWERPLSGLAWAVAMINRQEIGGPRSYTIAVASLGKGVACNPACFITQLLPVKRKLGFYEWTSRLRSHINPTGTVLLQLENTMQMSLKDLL
# GAA inh = inhibitors of human lysosomal alpha-glucosidase. purified human GAA, 4-MU-alpha-glucoside fluorescence. Potency, µM (series often up to 76.9 µM), for the others: top-dose activity change, negative = inhibition, actives largely listed as inhibitors. hit rate 0.005% among 200,000. AID 1466;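 further: potency means the concentration at half of the fitted maximal effect; plate controls were uninhibited enzyme wells for no effect and no-enzyme background for full effect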
#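 Fluorogenic assay: 4 nM human alpha-glucosidase with 400 uM 4-methylumbelliferyl-alpha-D-pyranoside in 50 mM citrate/phosphate, 0.005% Tween-20, pH 5.0, 20 min at room temperature. Compounds tested up to 77 uM; AC50 from Hill fits.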
# aGlu spleen mod = inhibitors or activators of human alpha-glucosidase in spleen homogenate | hit rate 0.006% among 240,000 | Potency, µM (doses to about 79.9 µM), for the others: at the top dose activity change, negative = inhibition, actives largely listed as inhibitors | human spleen homogenate, 4-MU-alpha-glucoside fluorescence;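 further: potency means the concentration at half of the fitted maximal effect; 0% = enzyme with vehicle and -100% = no enzyme basal signal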
#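 AC50 values come from Hill-equation fits of concentration-response data, normalized to no-enzyme and full-activity controls. Enzyme source: 1 ug human spleen homogenate; 1 mM fluorogenic 4-MU glucoside, pH 5.0 citrate buffer, 37 C, 40 min.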
# aGal spleen mod = inhibits or activates alpha-galactosidase in human spleen homogenate; P06280; human spleen homogenate, 4MU-alpha-Gal fluorescence, 40 min; Potency, µM (series often up to 80 µM), without a hit: at the highest dose activity change, negative = inhibition, hits mostly inhibitors; hit rate 0.008% among 240,000; AID 2107;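 further: potency means the concentration at half of the fitted maximal effect; 0% = enzyme with vehicle and -100% = no enzyme basal signal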
#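 Spleen homogenate 1 ug + cpd (titration) + 4-MU-alpha-D-galactopyranoside 1 mM; 37C 40 min; 50 mM citrate/phosphate pH 5.0, 0.01% Tween-20; stop pH 10; fluorescence 365/440; AC50 via Hill.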
# GAA glycogen mod = alters human alpha-glucosidase cleavage of glycogen. Potency, µM (highest dose often 76.4 µM), for the others: at the highest dose activity change, negative = inhibition, hits mostly inhibitors. hit rate 0.38% among 300,000. AID 2100. recombinant GAA, glycogen substrate, Amplex Red glucose oxidase fluorescence;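 further: potency means the concentration at half of the fitted maximal effect; 0% = full enzyme reaction and -100% = no-enzyme basal signal; the screen sought inhibitors and activators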
#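 Recombinant human enzyme (4 nM); glycogen substrate; 37 C, 40 min, pH 5.0. Readout: coupled glucose oxidase/Amplex Red fluorescence.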
# Numbers without * were called inactive; ? = inconclusive; . = not tested or not shown; [ ] = remark or other dose. The call rests on the fitted dose curve; in most records, active means well fitted curve in the direction sought with a large enough effect; inconclusive means small, poorly fitted or top-dose-only effect, or another doubt; inactive means no such curve, though single readings can be large; an effect the other way counts as inactive or inconclusive.
SMILES,GLA inh pH 4.5,GAA inh,aGlu spleen mod,aGal spleen mod,GAA glycogen mod
CCCC=O,.,.,5%,12%,.
CCS(=O)(=O)Nc1c(C(=O)OC)[nH]c2ccccc12,6,-3%,-1%,7%,4.5µM*
CC1=NNC(=O)C1C(c1ccccc1)C1C(=O)NN=C1C (stereo not given),-3,?,1%,5%,13µM*
COCc1cc(C)nc(SCC(=O)c2ccc(O)c(O)c2)c1C#N,3,-9%,-6%,-3%,14µM*
CCOC(=O)Nc1c(C(=O)OC)[nH]c2cc(OC)ccc12,0,10%,-8%,-10%,2%
Oc1ccc(Nc2nc(NCC3CCCO3)c3ccccc3n2)cc1 (stereo not given),-2,-3%,1%,6%,?
COCC(=O)N1CCc2nc(-c3ccc(OC)cc3C)c3c(c2C1)CO[C@@H](c1ccccc1)C3,-3,.,3%[17.4 µM],-3%[17.5 µM],.
COc1ccc(OC)c(-c2nnc3n2N=C(c2c(OC)cccc2OC)CS3)c1,.,.,12%,-9%,.
Cc1ccc2oc(C(=O)Nc3ccc(S(=O)(=O)N4CCCCC4C)cc3)cc(=O)c2c1 (stereo not given),.,.,.,.,7.1µM*
CC(C)C[C@H](NC(=O)CNC(=O)[C@H](C)NC(=O)[C@H](CC(C)C)NC(=O)[C@H](CCCNC(=N)N)NC(=O)[C@H](Cc1cnc[nH]1)NC(=O)[C@@H](NC(=O)[C@@H](NC(=O)[C@@H]1CSSC[C@H](NC(=O)[C@@H](N)CO)C(=O)N[C@@H](CC(N)=O)C(=O)N[C@@H]([C@@H](C)O)C(=O)N[C@@H](C)C(=O)N[C@@H]([C@@H](C)O)C(=O)N1)C(C)C)[C@@H](C)O)C(=O)N[C@@H](CC(C)C)C(=O)N[C@@H](CO)C(=O)N[C@@H](CCCNC(=N)N)C(=O)N[C@@H](CO)C(=O)NCC(=O)NCC(=O)N[C@H](C(=O)N[C@H](C(=O)N[C@@H](CCCCN)C(=O)N[C@@H](CC(=O)O)C(=O)N[C@@H](CC(N)=O)C(=O)N[C@@H](Cc1ccccc1)C(=O)N[C@H](C(=O)N1CCC[C@H]1C(=O)N[C@H](C(=O)N[C@@H](CC(N)=O)C(=O)N[C@H](C(=O)NCC(=O)N[C@@H](CO)C(=O)N[C@@H](CCCCN)C(=O)N[C@@H](C)C(=O)N[C@@H](Cc1ccccc1)C(N)=O)C(C)C)[C@@H](C)O)C(C)C)C(C)C)C(C)C,.,.,-3%,-6%,.
Nc1ccc2c(c1)OC1(CCCC1)O2,-3,14%,-12%,2%,31µM*
C#C[C@]1(O)CC[C@H]2C3CCC4=Cc5oncc5CC4(C)C3CCC21C (stereo not given in full),-6,.,5%,13%,.
CCC(C)(C)C(=O)O[C@@H]1C[C@@H](C)C=C2C=C[C@H](C)[C@H](CC[C@@H]3C[C@@H](O)CC(=O)O3)[C@H]21,?,.,-9%,-15%,.
CCCOc1ccc(-c2nc(C#N)c(NCCCn3ccnc3)o2)cc1,-1,3%,8%,3%,31µM*
COc1cccc(CNS(=O)(=O)c2ccc(S(=O)(=O)N3CCCC3)cc2)c1,-13,1%,1%,2%,5µM*
COc1ccc2c(c1)c(C(=O)N/N=C/c1ccc(Br)cc1)c(C)n2C,3,.,2%,-1%,-5%
CCOC(=O)/C(=N/Nc1ccccc1)c1csc(Nc2ccccc2)n1,-15,-9%,-8%,1%,?
O=c1c(O)c(-c2ccccc2O)oc2cc(O)cc(O)c12,.,.,3%,6%,.
COC(=O)C1CSc2[nH]c(=O)sc2C1c1ccc(O)c(OC)c1 (stereo not given),-14,0%,3%,-12%,16µM*
Cc1c(NC(=O)CN2CCN(c3ccc([N+](=O)[O-])cc3)CC2)c(=O)n(-c2ccccc2)n1C,-10,-4%,-9%,-3%,3%
COC(=O)C1(C(=O)OC)C[C@@H]2CON=C2[C@H]1c1ccccc1,-7,.,-8%,5%,.
COC(=O)c1[nH]c2ccc(C)cc2c1NS(=O)(=O)c1ccc(F)cc1,8,8%,-5%,8%,10µM*
O=C(O)c1cc(-c2ccc(/C=N/Nc3ccc(Cl)cc3)o2)ccc1Cl,5,3%,-12%,-16%,28µM*
c1cncc(CNc2ccc3c(c2)OCO3)c1,7,-4%,-2%,4%,18µM*
Cc1ccc(S(=O)(=O)Nc2nc(C)c(C(=O)NN)s2)cc1,1,.,6%,8%,32µM*
SMILES,GLA inh pH 4.5,GAA inh,aGlu spleen mod,aGal spleen mod,GAA glycogen mod
CC(C)(C)C1CCC2(CC1)C(C#N)=C(SCC(=O)Nc1ccccc1)NC(=O)C2C#N (stereo not given),-18,?,3%,-1%,?
Cc1ccc(S(=O)(=O)Nc2cccc3ccc[n+](C)c23)cc1,.,.,6%,6%,.
COc1ccc(OC)c(C2=Nn3c(nnc3-c3ccccc3C)SC2)c1,.,.,1%,1%,.
Cc1cc(NS(=O)(=O)c2ccccc2)c(C)c(Cl)c1O,0,-1%,8%,0%,45µM*
CC(=O)NC(=O)Nc1sc(=S)n(C)c1C,3,-9%,1%,4%,?
Cc1c(N=Cc2ccc(-c3ccc(Cl)cc3)o2)c(=O)n(-c2ccccc2)n1C,-1,-7%,2%,-7%,-11%
O=c1cc(CSc2ccc(Cl)cc2)[nH]c2[nH]n(-c3ccccc3)c(=O)c12,-8,.,-14%,0%,?
Nc1ccc2nc(-c3cc(Cl)c(N)c(Cl)c3)[nH]c2c1,0,4%,-1%,-3%,12µM*
Cc1c(NC(=O)CN2CCN(c3ccc(O)cc3)CC2)c(=O)n(-c2ccccc2)n1C,-19,2%,6%,0%,4µM*
N#Cc1c(/N=C/c2ccco2)sc2c1CCC2,-3,-10%,4%,-16%,22µM*
COc1ccc(/C=N/NC(=O)c2nc(-c3ccccc3)cc(-c3ccccc3)n2)cc1OC,-2,-7%,8%,7%,-6%
CC(C)(C)NC(=O)C(c1ccncc1)N(Cc1cccs1)C(=O)c1csnn1 (stereo not given),5,.,-2%,-2%,?
COCCNc1c(-c2ccc(O)cc2)nc2ccc(Cl)cn12,-1,1%,-13%,2%,10µM*
Cc1[nH]c2ccccc2c1/C=N/NS(=O)(=O)c1ccccc1,-2,1%,11%,1%,?
CCCCCCCCCCOc1cc(OCCCCCCCCCC)cc(N(CC(=O)O)CC(=O)O)c1,.,.,2%,-4%,.
Cc1ccc(SCc2cc(=O)c3c(=O)n(-c4ccccc4)[nH]c3[nH]2)cc1,-15,-14%,-2%,-4%,10µM*
N#CC1=C(SCC(=O)c2cc3ccccc3oc2=O)NC(=O)C(C#N)C12CCCC2 (stereo not given),-7,-9%,-5%,-9%,22µM*
c1nc2nc(Nc3ccc(N4CCOCC4)cc3)nc(NC3CCCCC3)c2[nH]1,.,.,4%,10%,.
COc1cccc(CNc2ccc(S(=O)(=O)Nc3nccs3)cc2)c1O,11,-6%,3%,9%,5.6µM*
COc1c(-c2ccc(O)c(O)c2)oc2cc(O)cc(O)c2c1=O,-8,.,3%,-6%,35µM*
COc1ccc(C(=O)/C=C(\C)Nc2ccc3c(c2)OCO3)cc1,-2,-13%,3%,0%,35µM*
CCOC(=O)c1cc(-c2ccc(OC)cc2)nc2c1c(C)nn2CCC#N,5,13%,24%,?,-25%
COc1cc(Cn2c(-c3ccc(O)c(OC)c3)nc3ccccc32)ccc1O,1,.,4%,7%,28µM*
COc1ccc(OC)c(N/C(C)=C/C(=O)c2ccncc2)c1,.,.,.,.,-11%[76.3 µM]
COc1ccc(C(O)(C(=O)NNc2ccc(C)cc2)c2cccs2)cc1 (stereo not given),1,-2%,1%,-1%,20µM*
